The record followed here is PubChem BioAssay (NCATS).

The structures appear in SMILES notation. Inconclusive results are not listed. Active and inactive are the calls of the source. Unless noted, calls follow the shape of the dose curve; as a rule, active = well fitted curve in the direction sought with a large enough effect; inconclusive = small, poorly fitted or top-dose-only effect, or another doubt; inactive = no such curve, though single readings can be large; an effect the other way counts as inactive or inconclusive.

Experiment [1] concerns the target Lysosomal acid glucosylceramidase (Homo sapiens) (UniProt P04062). Nature of the experiment: Glucocerebrosidase-p2 (AID 348; in the data active = potency below about 10 µM; also: potency is read from the fitted curve at half-maximal effect). The following applies: purified GBA, blue fluorogenic substrate, 40 min. An outline of the steps:
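Normal human glucocerebrosidase (0.2 nM) with blue fluorogenic substrate (80 uM final) in citrate/phosphate pH 5.9 with 10mM sodium taurocholate, 0.01% tween-20; 40 min RT, NaOH/glycine stop; fluorescence Ex 365/Em 440; AC50 from a titration from 0.6 nM upwards.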

Experiment [2] is described as follows: AP1 Signaling Pathway (AID 357; active = well fitted curve in either direction with a large enough effect, not every such curve was filed as active;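 also: ME-180 reporter cells stimulated with EGF at its EC50 level; % is scaled to controls: 0 for no effect and ±100 for the full control effect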). The following applies: ME-180 AP-1-bla reporter, EGF-induced, beta-lactamase ratio, 5 h; series mostly up to 17.2 µM. The method, boiled down:
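A ratiometric CCF4 readout (405 nm excitation; 460 and 530 nm emission) quantified AP-1-driven beta-lactamase in ME-180 cells after 5 h with compound and EC50 EGF; AC50 values were derived for activators and inhibitors.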

Experiment [3] addresses Cytochrome P450 1A2 (Homo sapiens) (UniProt P05177). Nature of the experiment: p450-cyp1a2 (AID 410; calls by dose curve; also: potency is read from the fitted curve at half-maximal effect;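 as to activity change, negative = inhibition: -100% = full effect of reference inhibitor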). As to conditions: recombinant CYP1A2, luciferin-ME demethylation, luminescence; series mostly up to 25.6 µM. The method, boiled down:
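20nM CYP1A2, 100uM Luciferin-ME (=Km), 100mM KPO4; cpd 10 min RT; +NADPH regen, 60 min RT; stop/detect 20 min; luminescence. Normalized to furafylline 57 uM = full inhibition.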

Experiment [4] can be described thus: Stat Signaling Pathway (AID 446; active = well fitted curve in either direction with a large enough effect, not every such curve was filed as active;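 also: ME-180 cervical cancer cells given 40 pM IL-6 alongside compound; SIE-controlled beta-lactamase reporter measured as 460/530 nm FRET emission ratio; % is scaled to controls: 0 for no effect and ±100 for the full control effect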). The following applies: ME-180 (cervical carcinoma) SIE beta-lactamase reporter, IL-6 stimulated, 5 h; series mostly up to 17.2 µM. An outline of the steps: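 Compound effects on IL-6-induced STAT reporter activity were measured in ME-180 cells. After overnight culture, cells were co-treated with 40 pM IL-6 for 5 hrs before beta-lactamase substrate loading at room temperature.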

Experiment [5] concerns the target Glucocorticoid receptor (Homo sapiens) (UniProt P04150). Nature of the experiment: GR-EFC Redistribution (AID 451; calls by dose curve; also: potency is read from the fitted curve at half-maximal effect). As to conditions: CHO-K1 GR-EFC translocation, beta-gal luminescence, 2 h. An outline of the steps: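 Translocation of GR-ED fusion to nuclear EA restores b-gal, read by luminescence after 1 h room-temperature detection. Engineered CHO-K1 biosensor cells, 1,000/well, exposed 2 h at 37 C to titrations up to 46 uM final.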

Experiment [6] addresses Mitogen-activated protein kinase 10 (Mus musculus) (UniProt Q61831). Description: JNK3 AlphaScreen Assay (AID 530; active = well fitted curve in either direction with a large enough effect, not every such curve was filed as active;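 also: kinase came from lysate of stimulated human HepG2 cells; signal reports phosphorylation of biotinylated GST-cJun 1-79 at Ser73 with 10 µM ATP; % is scaled to controls: 0 for no effect and ±100 for the full control effect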). As to conditions: JNK3 lysate, c-Jun phosphorylation; series mostly up to 57.1 µM. The method, boiled down:
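Kinase buffer: 20 mM Tris-HCl pH 7.6, 10 mM MgCl2, 1 mM DTT, 0.1 mM Na3VO4, 0.01% Tween-20; ATP 10 uM. Substrate biotin-GST-cJun(1-79), enzyme from activated HepG2 lysates. Detection by Ser73 phospho-antibody AlphaScreen.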
In general terms: Alpha assays give light when donor and acceptor beads are brought close together.

For experiment [7], the target named is 3',5'-cyclic-AMP phosphodiesterase 4B (Homo sapiens) (UniProt Q07343). Description: qHTS Assay for Inhibitors of PDE-IV (AID 607; active = well fitted activation curve with a large enough effect in the main read-out, with a control signal flat, not every such curve was filed as active; also: % of control where 0% means no effect). As to conditions: HEK293 ACTOne CNG channel cells, membrane potential fluorescence; series mostly up to 22.9 µM. An outline of the steps: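 ACTOne HEK293 cells carry a modified cAMP-gated CNG channel and express endogenous PDE4; plated 1000 cells/well, compounds up to 22.9 uM final. Membrane-potential dye fluorescence (ex 535/em 590) was read; parental cells received 10 uM forskolin + 100 uM RO 20-1724.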
3',5'-cyclic-AMP phosphodiesterase 4B (Homo sapiens), sequence (Q07343 whole entry, looked up): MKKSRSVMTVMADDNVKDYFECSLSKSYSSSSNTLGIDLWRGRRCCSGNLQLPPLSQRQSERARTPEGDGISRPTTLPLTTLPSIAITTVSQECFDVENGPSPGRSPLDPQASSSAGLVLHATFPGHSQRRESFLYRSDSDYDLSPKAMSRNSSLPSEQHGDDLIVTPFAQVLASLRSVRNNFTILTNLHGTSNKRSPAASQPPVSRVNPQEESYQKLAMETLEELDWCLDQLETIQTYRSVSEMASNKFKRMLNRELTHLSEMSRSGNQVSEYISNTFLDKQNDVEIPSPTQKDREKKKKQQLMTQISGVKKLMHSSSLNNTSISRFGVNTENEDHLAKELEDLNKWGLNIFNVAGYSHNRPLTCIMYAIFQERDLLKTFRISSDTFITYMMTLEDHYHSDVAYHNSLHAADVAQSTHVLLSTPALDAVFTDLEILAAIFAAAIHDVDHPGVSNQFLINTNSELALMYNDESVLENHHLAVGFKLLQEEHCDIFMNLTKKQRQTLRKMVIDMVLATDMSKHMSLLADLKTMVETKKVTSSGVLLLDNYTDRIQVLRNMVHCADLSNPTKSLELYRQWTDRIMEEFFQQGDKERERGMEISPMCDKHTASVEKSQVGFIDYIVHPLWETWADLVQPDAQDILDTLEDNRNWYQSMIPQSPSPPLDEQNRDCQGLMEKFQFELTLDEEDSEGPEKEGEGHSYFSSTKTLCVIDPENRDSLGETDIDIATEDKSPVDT
On the technique in general: Quantitative high-throughput screening tests each substance at several concentrations.

Experiment [8] has as its target Cytochrome P450 3A4 (Homo sapiens) (UniProt P08684). Description: qHTS Assay for Activators of Cytochrome P450 3A4 (AID 885). Also: nearly all actives have a fitted effect of over 65% in size. Also: potency is read from the fitted curve at half-maximal effect. As to conditions: recombinant CYP3A4, Luciferin-PPXE luminescence, 60 min; series mostly up to 57.1 µM. The method, boiled down: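 CYP3A4 activity: Luciferin-PPXE O-dealkylation, 25uM substrate, 200mM KPO4, RT throughout. Read-out is luciferase luminescence; higher values reflect activation.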

A short description of experiment [9]: Primary qHTS for small molecule stabilizers of the endoplasmic reticulum resident proteome: Secreted ER Calcium Modulated Protein (SERCaMP) assay (AID 1508630). Also: % is scaled to controls: 0 for no effect and ±100 for the full control effect. As to conditions: SH-SY5Y GLuc-SERCaMP (Gaussia luciferase released on ER calcium loss) secretion, thapsigargin, luminescence; series mostly up to 38.4 µM. The method, boiled down:
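The SH-SY5Y reporter protocol was run at 3 concentrations up to 38.3 uM (primary) or 11 concentrations (follow-up): 16 h compound, 100 nM thapsigargin for 4 h, then extracellular luciferase luminescence.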

Experiment [10] is described as follows: NFAT Signaling Pathway (AID 444; active = well fitted curve in either direction with a large enough effect, not every such curve was filed as active). As to conditions: Jurkat NFAT-bla M1, carbachol, beta-lactamase ratio, 5 h. An outline of the steps: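 Read-out: CCF4 FRET ratio (460 nm/530 nm) after 1 h RT dye loading, used for %activity and AC50 from titration series. Cells: Jurkat NFAT-β-lactamase/M1 line, treated with compound plus 1 uM carbachol for 5 h, 37 °C.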
Experiment [11] can be described thus: qHTS Assay for Lipid Storage Modulators (AID 1519; calls by dose curve). The following applies: Drosophila S3 cells, BODIPY lipid droplet/cell ratio, laser cytometry, cells loaded with oleic acid. An outline of the steps:
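Cells seeded at 5,000 per well were treated with compounds over a concentration series and loaded with oleic acid (400 uM, as added). Lipid droplet fluorescence (488 nm excitation, 500-530 nm channel) was read by laser-scanning cytometry and normalized to 20 uM Triacsin C.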

Experiment [12] can be described thus: Confirmation and Secondary Assay for Modulators of Hemoglobin Beta Chain Splicing at IVS2 654 locus (AID 910).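 Also: HeLa cells stably carrying EGFP split by mutant beta-globin IVS2-654 intron; per-well total GFP intensity by laser scanning cytometry after 2-day treatment; % of control where 0% means no effect.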 As to conditions: HeLa EGFP-654 splicing reporter, GFP fluorescence, 48 h; series mostly up to 46.1 µM. An outline of the steps: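 Readout: per-well total peak green fluorescence (488 nm ex, 500–520 nm em) from objects 5–250 µm, reflecting correct splicing of an EGFP-654 reporter. Compounds were applied for 2 days at 37 °C to overnight-plated HeLa EGFP-654 cells; controls were DMSO and 500 nM IVS2-654 PNA.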

A short description of experiment [13]: Confirmation and Secondary Assay for Modulators of Hemoglobin Beta Chain Splicing at IVS2 705 locus (AID 930).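 Also: HeLa cells stably expressing the EGFP-705 splicing reporter; GFP fluorescence per well restored by corrected splicing of the IVS2-705 intron in EGFP; % of control where 0% means no effect.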 The following applies: HeLa EGFP-705 splicing reporter, GFP fluorescence, 48 h; series mostly up to 46.1 µM. The method, boiled down:
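Per-well GFP, captured at 1 x 8 µm resolution with 488 nm excitation, served as the read-out for HeLa EGFP-705 cells incubated 2 days with test compound versus DMSO.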

The target in experiment [14] is Ubiquitin carboxyl-terminal hydrolase 1 (Homo sapiens) (UniProt O94782). Description: Inhibitors of USP1/UAF1: Pilot qHTS (AID 504865).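 Also: rhodamine fluorescence freed from ubiquitin-rhodamine substrate followed over time; top concentration of the series differs between compounds; % is scaled to controls: 0 for no effect and ±100 for the full control effect; nearly all actives have a fitted effect of over 35% in size.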 As to conditions: purified USP1/UAF1, Ub-rhodamine cleavage fluorescence; series mostly up to 114 µM. The method, boiled down:
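Deubiquitinase activity followed as kinetic rhodamine fluorescence release from 150 nM Ub-Rho. 1 nM USP1/UAF1 with compound, after 15 min room-temperature preincubation, in HEPES pH 7.8 buffer containing TCEP, EDTA, BSA and Tween-20.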

Experiment [15] can be described thus: qHTS profiling for inhibitors of Plasmodium falciparum proliferation (AID 504749).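 Also: 0% = DMSO vehicle and full inhibition = artemisinin control; nearly all actives have a fitted effect of over 60% in size.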 As to conditions: P. falciparum in erythrocytes, SYBR Green DNA, 72 h. An outline of the steps: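 In a 72 h erythrocytic culture (37 C, humidified, 5% CO2) at 2.5% hematocrit and 0.3% starting parasitemia, compounds were tested; SYBR Green I in detergent lysis buffer stained parasite DNA overnight.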

Setting [16] is: measured here: cell count channel max response.
[17] abbreviates: measured here: lipid channel max response.
Setting [18] is: at 12.8 µM (top of the series), parasite line A.
Where [19] appears, read: at 12.8 µM (top of the series), parasite line B.

Cytochrome P450 3A4 (Homo sapiens), sequence (P08684 whole entry, looked up): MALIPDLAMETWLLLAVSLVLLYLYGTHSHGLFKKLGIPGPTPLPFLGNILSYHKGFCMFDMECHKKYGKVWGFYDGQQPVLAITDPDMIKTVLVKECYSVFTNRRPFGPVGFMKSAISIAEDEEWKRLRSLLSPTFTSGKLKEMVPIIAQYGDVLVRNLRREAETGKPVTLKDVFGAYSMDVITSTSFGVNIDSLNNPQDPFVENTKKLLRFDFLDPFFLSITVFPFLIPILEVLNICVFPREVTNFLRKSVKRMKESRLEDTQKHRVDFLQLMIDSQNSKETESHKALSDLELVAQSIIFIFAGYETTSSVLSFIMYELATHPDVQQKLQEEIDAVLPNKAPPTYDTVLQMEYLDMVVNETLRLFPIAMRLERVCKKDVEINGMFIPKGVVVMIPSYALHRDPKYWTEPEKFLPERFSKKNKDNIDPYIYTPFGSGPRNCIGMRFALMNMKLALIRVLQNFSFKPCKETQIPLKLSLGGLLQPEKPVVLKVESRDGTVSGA
Cytochrome P450 1A2 (Homo sapiens), sequence (P05177 whole entry, looked up): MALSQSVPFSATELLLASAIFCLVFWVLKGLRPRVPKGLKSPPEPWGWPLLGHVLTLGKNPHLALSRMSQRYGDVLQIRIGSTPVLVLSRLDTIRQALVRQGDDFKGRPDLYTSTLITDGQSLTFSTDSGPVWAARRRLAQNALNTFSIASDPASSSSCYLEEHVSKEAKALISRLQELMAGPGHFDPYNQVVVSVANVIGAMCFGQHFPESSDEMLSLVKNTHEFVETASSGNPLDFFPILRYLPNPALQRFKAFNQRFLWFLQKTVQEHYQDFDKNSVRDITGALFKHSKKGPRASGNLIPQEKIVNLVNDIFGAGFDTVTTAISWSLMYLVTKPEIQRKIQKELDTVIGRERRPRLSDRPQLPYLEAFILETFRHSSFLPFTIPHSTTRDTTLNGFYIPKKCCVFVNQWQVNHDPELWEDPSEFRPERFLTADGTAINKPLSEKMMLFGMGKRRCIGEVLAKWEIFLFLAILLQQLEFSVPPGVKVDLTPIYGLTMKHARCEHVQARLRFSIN
Glucocorticoid receptor (Homo sapiens), sequence (P04150 whole entry, looked up, the tested form may be a part): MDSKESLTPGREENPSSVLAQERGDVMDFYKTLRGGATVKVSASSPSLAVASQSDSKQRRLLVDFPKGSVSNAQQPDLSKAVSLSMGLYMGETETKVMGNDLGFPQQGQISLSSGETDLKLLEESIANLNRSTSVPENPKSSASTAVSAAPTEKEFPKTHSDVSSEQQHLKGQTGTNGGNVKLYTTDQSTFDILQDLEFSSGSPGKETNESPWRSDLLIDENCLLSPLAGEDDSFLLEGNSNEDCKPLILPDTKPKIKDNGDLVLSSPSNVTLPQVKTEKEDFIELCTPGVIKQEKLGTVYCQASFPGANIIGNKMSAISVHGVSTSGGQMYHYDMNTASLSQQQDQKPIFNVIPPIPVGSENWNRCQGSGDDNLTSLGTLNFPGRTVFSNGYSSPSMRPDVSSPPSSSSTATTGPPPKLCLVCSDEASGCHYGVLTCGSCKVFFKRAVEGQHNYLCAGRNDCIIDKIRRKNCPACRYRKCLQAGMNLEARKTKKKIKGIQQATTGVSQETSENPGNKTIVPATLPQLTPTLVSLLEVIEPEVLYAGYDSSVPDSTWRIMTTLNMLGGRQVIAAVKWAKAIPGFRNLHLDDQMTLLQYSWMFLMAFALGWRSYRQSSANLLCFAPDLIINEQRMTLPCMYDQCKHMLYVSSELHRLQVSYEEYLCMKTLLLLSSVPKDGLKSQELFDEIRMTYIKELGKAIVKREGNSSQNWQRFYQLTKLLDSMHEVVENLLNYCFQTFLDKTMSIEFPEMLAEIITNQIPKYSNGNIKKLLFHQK
Lysosomal acid glucosylceramidase (Homo sapiens), sequence (P04062 whole entry, looked up): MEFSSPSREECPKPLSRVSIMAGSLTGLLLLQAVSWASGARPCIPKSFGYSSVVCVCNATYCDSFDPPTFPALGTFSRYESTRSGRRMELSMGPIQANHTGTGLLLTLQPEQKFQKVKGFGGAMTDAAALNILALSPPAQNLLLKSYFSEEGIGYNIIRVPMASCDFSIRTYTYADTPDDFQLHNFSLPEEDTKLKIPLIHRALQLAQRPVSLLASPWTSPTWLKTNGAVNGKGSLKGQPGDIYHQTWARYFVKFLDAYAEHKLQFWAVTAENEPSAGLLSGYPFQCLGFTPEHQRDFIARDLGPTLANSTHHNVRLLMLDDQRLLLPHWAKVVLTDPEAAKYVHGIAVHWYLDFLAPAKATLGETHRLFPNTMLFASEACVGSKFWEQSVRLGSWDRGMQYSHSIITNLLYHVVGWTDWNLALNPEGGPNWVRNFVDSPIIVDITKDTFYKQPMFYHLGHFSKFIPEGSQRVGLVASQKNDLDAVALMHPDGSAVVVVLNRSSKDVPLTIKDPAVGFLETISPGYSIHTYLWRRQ
Ubiquitin carboxyl-terminal hydrolase 1 (Homo sapiens), sequence (O94782 whole entry, looked up): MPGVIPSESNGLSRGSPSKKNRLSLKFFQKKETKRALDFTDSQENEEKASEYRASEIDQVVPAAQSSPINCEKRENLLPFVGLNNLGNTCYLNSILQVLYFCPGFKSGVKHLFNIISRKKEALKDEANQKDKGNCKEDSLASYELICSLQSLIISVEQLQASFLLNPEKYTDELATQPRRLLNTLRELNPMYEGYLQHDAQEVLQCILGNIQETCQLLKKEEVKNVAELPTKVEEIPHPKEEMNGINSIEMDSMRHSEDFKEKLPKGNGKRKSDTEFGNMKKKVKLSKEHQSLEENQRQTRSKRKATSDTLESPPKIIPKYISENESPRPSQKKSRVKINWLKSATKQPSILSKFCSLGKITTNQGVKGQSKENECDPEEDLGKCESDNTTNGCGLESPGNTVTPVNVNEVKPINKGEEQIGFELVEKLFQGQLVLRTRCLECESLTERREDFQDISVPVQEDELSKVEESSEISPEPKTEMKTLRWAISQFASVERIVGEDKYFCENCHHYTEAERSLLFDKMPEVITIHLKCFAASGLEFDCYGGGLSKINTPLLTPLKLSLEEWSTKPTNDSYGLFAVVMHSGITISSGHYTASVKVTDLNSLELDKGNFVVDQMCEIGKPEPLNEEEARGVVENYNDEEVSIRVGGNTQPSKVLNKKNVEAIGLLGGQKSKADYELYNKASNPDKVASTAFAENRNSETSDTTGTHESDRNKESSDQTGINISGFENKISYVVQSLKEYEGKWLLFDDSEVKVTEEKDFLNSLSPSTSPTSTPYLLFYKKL

In the case of `N#Cc1cccc(NC(=O)N2CC[C@@]3(CCCN(C(=O)Oc4ccccc4)C3)C2)c1`, the Potency was > 11.4 µM (inactive) in experiment [1] and > 46 µM (inactive) in experiment [5]. In addition, the result in experiment [2], in experiment [4], in [6] and in [9] was inactive. Also, the Potency entry in experiment [3], in [7] and in experiment [8] was “inactive” in each case.
Turning to `O=C(Nc1ccccc1)N1CCC2(CC1)CCN(C(=O)Oc1ccccc1)CC2`, the Potency is > 11.4 µM (inactive) in experiment [1] and > 46 µM (inactive) in experiment [5]. For the same molecule, the outcome in experiment [2], in experiment [6] and in [9] was inactive. Moreover, the Potency result in experiment [3] and in [7] was “inactive” each time. Besides, in [10] (at 7.69 µM (top of the series)), the activity change, negative = inhibition was 5.23% (inactive).
For the molecule `O=C(Oc1ccccc1)N1CCC2(CCN(Cc3nccs3)CC2)CC1`, the outcome in experiment [2], in experiment [4], in experiment [6] and in experiment [9] was inactive. Further, the Potency result in [3] and in [7] was “inactive” each time. The Potency was > 46 µM (inactive) in experiment [5] and 25.1 µM (active) in [8].
In the case of `O=C(Nc1ccccc1)N1CCCC2(CCN(C(=O)Oc3ccccc3)CC2)C1`, the Potency was > 11.4 µM (inactive) in [1], 25.1 µM (active) in experiment [3] and > 46 µM (inactive) in experiment [5]. In addition, the outcome in experiment [2], in experiment [4] and in experiment [9] was inactive. Moreover, the Potency result in [7] and in [8] was “inactive” in each case.
Regarding `CCC1CN2CCc3cc(OC)c(OC)cc3C2CC1CC1NCCc2cc(OC)c(OC)cc21` (configuration not stated), the activity change, negative = inhibition in [11] (at 57.5 µM (top of the series)) is 7.1% (inactive). Moreover, the max response in experiment [11] (setting [16]) was -0.174%; in [11] (setting [17]), 8%.
Take `C=C(C)C1Cc2c(ccc3c(=O)c4c(oc23)COc2cc(OC)c(OC)cc2-4)O1` (configuration not stated): the Potency result in experiment [12] and in [13] was “inactive” throughout. Further, the outcome in experiment [9] was inactive.
As for `COc1ccc(NC(=O)N2CC3(CCN(C(=O)Oc4ccccc4)CC3)C2)cc1`, the values for the Potency in experiment [1] and in [5] were > 11.4 µM (inactive) and > 46 µM (inactive), respectively. In addition, the outcome in [2], in experiment [4], in experiment [6] and in experiment [9] was inactive. The activity change, negative = inhibition in experiment [10] (at 7.69 µM (top of the series)) is 3.27% (inactive). In addition, the Potency entry in experiment [7] is “inactive”.
Consider `C=CCc1ccc2c(c1)OCO2`, for which, in [6], the molecule was classed as inactive. The Potency result in [8], in [12], in experiment [13] and in experiment [14] was “inactive” in each case. The activity change, negative = inhibition in [11] (at 57.5 µM (top of the series)) was 12.7% (inactive). The results for the max response in experiment [11] (setting [16]) and in experiment [11] (setting [17]) were 13.6% and 31.4%, respectively.
Regarding `O=C1c2ccccc2-c2cccc3cccc1c23`, the Potency entry in [8], in [12], in [13] and in experiment [14] was “inactive” in each case. Besides, the activity change, negative = inhibition in [11] (at 57.5 µM (top of the series)) was 15.9% (inactive). Further, the max response in experiment [11] (setting [16]) was determined as 9.47%; in experiment [11] (setting [17]) it was 28.5%.
On to `C[N+]1([O-])[C@@H]2CC(OC(=O)[C@@H](CO)c3ccccc3)C[C@@H]1[C@H]1O[C@H]12` (some centres not stated), for which the activity change, negative = inhibition is -52.1% (active) in experiment [10] (at 17.2 µM (top of the series)) and 0.148% (inactive) in experiment [11] (at 25.7 µM (top of the series)). The activity, negative = inhibition in [15] (setting [18]) was -0.201% (inactive); in experiment [15] (setting [19]), -5.73% (inactive); in experiment [15] (at 28.7 µM (top of the series), parasite line A), 13.1% (inactive); in experiment [15] (at 28.7 µM (top of the series), parasite line B), 10.8% (inactive).
Consider `CCNC[C@H](O)c1cccc(O)c1`, for which the activity change, negative = inhibition was -13.2% (inactive) in experiment [10] (at 17.2 µM (top of the series)) and -1.26% (inactive) in experiment [11] (at 25.7 µM (top of the series)). Moreover, the figures for the activity, negative = inhibition in [15] (setting [18]) and in experiment [15] (setting [19]) were -4.47% (inactive) and 2.63% (inactive), respectively.
